Laboratory results taken from PubChem BioAssay (NCI).
This is part of a sample that, as a whole, favours compounds with a hit. Of some 79,000 tested, about 15% had one in any assay. No stated cut-off is given here; in the data, active means growth inhibition above about 70%; inactive means the rest.

Tests used:
[1] = NCI Yeast Anticancer Drug Screen. Data for the rad50 strain (AID 155);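 further: 0% = growth of vehicle-only cultures of the same strain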; conditions: S. cerevisiae rad50 strain growth inhibition; at 50.0 µM; active compounds read high
In short: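 Cells are treated with compound, grown, and their growth is then scored against vehicle-only cultures of the same repair-deficient yeast strain.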

[2] = NCI Yeast Anticancer Drug Screen. Data for the mec2-1 strain (AID 157); conditions: S. cerevisiae mec2-1 strain, at 50.0 µM, active compounds read high
In short: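 Cells of the genetically defined mec2-1 yeast strain are incubated with test compound. Inhibition of growth is calculated against vehicle-treated controls.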

[3] = NCI Yeast Anticancer Drug Screen. Data for the sgs1 mgt1 strain (AID 161);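 further: 0% = growth of cultures given vehicle only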; conditions: S. cerevisiae sgs1 mgt1 strain, at 50.0 µM, active compounds read high
In short: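 Read-out: growth inhibition vs vehicle controls. Cells: mutant yeast strain deficient in DNA damage repair.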

[4] = NCI Yeast Anticancer Drug Screen. Data for the cln2 rad14 strain (AID 165);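 further: 0% = growth equal to vehicle treated cultures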; conditions: S. cerevisiae cln2 rad14 strain, at 50.0 µM, active compounds read high
In short: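 The screen exposed genetically defined yeast (cln2 rad14) to test compounds and scored growth inhibition relative to vehicle-treated controls.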

[5] = NCI Yeast Anticancer Drug Screen. Data for the bub3 strain (AID 167); conditions: S. cerevisiae bub3 mutant strain, at 50.0 µM, active compounds read high
In short: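 Part of a panel of yeast mutants defective in DNA damage repair or cell cycle regulation. Each strain is grown with compound, and inhibition is calculated relative to solvent-treated cultures.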

[6] = NCI Yeast Anticancer Drug Screen. Data for the mlh1 rad18 strain (AID 175); conditions: S. cerevisiae mlh1 rad18 strain growth inhibition; at 50.0 µM; active compounds read high
In short: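 Compound-treated yeast growth, normalised to vehicle controls. Strain bears defined DNA repair mutations.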

Measured: growth inhibition

O=C(CCCl)NNC1=NCCCN1
inactive: [1] 2.5% | [2] -14.3% | [3] -15.4% | [4] 23.2% | [5] -4.35% | [6] -0.05%

CC(=O)Oc1ccc(OC(C)=O)c2cc3c(cc12)C(=O)C(C)=C(C)C3=O
inactive: [1] 0.4% | [2] 2.35% | [3] 1.1% | [4] -7.05% | [5] 3.35% | [6] 4.85%

Cc1ccc(S(=O)(=O)OCC2CC=CCC2COC(=O)c2ccc([N+](=O)[O-])cc2)cc1 (stereo not given)
inactive: [1] 33.5% | [2] -5.55% | [3] 12.1% | [4] 15.1% | [5] 6.6% | [6] 6.4%

COc1cc(C2SC(N)=Nc3c2c(C)nn3C(=O)c2ccc(Cl)cc2)ccc1O (stereo not given)
inactive: [1] -36.7% | [2] 15.8% | [3] -9.55% | [4] -30.4% | [5] 16.8% | [6] -10.2%

O=C(Nn1cnc2ccccc2c1=O)c1ccc(NC(=S)Nc2ccccc2)cc1
inactive: [1] 63.5% | [2] -16.4% | [3] 52.7% | [4] -27.8% | [5] -1.45% | [6] 7.5%

NC(=S)C(=S)NCCO
inactive: [1] 19.2% | [2] 1.7% | [3] -5.7% | [4] -68.2% | [5] -2.7% | [6] -12.1%

CCNC(=O)C1C2C=CC(C2)C1C(=O)NCC (stereo not given)
inactive: [1] 2.9% | [2] -9.6% | [3] -9.15% | [4] -46% | [5] -5.3% | [6] 0.05%

Cc1ccccc1N(C(=O)C(=O)O)c1ccccc1C
inactive: [1] 1.35% | [2] 7.75% | [3] 8% | [4] 7.95% | [5] -0.5% | [6] 0.15%

CCOC(=O)C1=C(C)NC(=O)NC1c1ccc(OC)cc1OC (stereo not given)
inactive: [1] -2.15% | [2] -25.6% | [3] -11.7% | [4] 18.6% | [5] -18% | [6] -6.5%

CC(C)c1ccc(/C=C2/C=C(c3ccc4ccccc4c3)OC2=O)cc1
inactive: [1] -9.25% | [2] -1.7% | [3] -31.8% | [4] -3.75% | [5] -17.8% | [6] -18.9%

CC(C)c1cccc2ccccc12
inactive: [1] 2.85% | [2] 0.2% | [3] -2.9% | [4] -13.8% | [5] -4.7% | [6] 13.4%

COc1ccc(NC(=O)COc2cc(Cl)c(Cl)cc2Cl)cc1
inactive: [1] -3.7% | [2] 6.8% | [3] 2.05% | [4] 11.9% | [5] 3.9% | [6] -17.9%

CCOC(=O)C(C)OC(=O)C(C)OC(C)=O (stereo not given)
inactive: [1] 4.7% | [2] 23.8% | [3] 17.1% | [4] 9.4% | [5] 1.5% | [6] -7.7%

CC(C)(C)OC(=O)C(N)Cc1ccccc1 (stereo not given)
inactive: [1] -5.8% | [2] -6.6% | [3] 20.9% | [4] 0.35% | [5] 3.35% | [6] -22.6%

CCCCCCCCCCCCCCCCCC(=O)NCCCNCCCNC(=O)CCCCCCCCCCCCCCCCC
inactive: [1] -10.9% | [2] -21.4% | [3] -12.2% | [4] 7.55% | [5] -17.5% | [6] -13.6%

Cc1[nH]nc(C(=O)O)c1N
inactive: [1] -18.2% | [2] -20.6% | [3] -14.6% | [4] -16.1% | [5] -13.4% | [6] -7.2%

CC1=NN2C(=O)C(c3ccccc3)SC2=NC(C)(C)C1 (stereo not given)
inactive: [1] 13.1% | [2] -18.9% | [3] 4.05% | [4] 26.6% | [5] -9.15% | [6] -7.25%

CC(=O)N1CC/C(=C\c2ccccc2)C1=O
inactive: [1] -10.1% | [2] -7.25% | [3] -12.5% | [4] -6.85% | [5] 0.25% | [6] -3.2%

Cc1nn(CCO)c2nc(N)nc(N)c12
inactive: [1] 2.05% | [2] 3.35% | [3] -0.4% | [4] -1.45% | [5] -6.35% | [6] -3.2%

CC(C)c1cccc(C(C)(C)C)n1
inactive: [1] 16.1% | [2] 30.5% | [3] -2.7% | [4] -3.65% | [5] 0.3% | [6] 11.1%
